Measurements taken from the supplement of paper PMC6555819.

test system: RARb:RXRa (NR concentration 270 nM, RXRa partner concentration 90 nM); assay: PBM binding z-score (relative to random genomic background probes); higher = stronger binding; sequences stand for … in GC…GCGATTGACAGCGTAGAATGAAGG
Outline: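 Custom Agilent 4×180K protein-binding microarrays carried double-stranded probes, each with a 34-nt variable region. These regions held direct-repeat seeds, single-nucleotide variants, half-site ablations and random human genomic background sequences. Ligand-free nuclear receptor dimers were incubated on the arrays for 1 h, antibodies against each partner (one per run) detected binding, and scanned fluorescence was regression-normalized. Binding z-scores take the random background probes as reference.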

Sequence | PBM binding z-score
CGTCCAAGGTCAAGGGTCAGTGAAGAGATGACGG | 5.81
ATCGAAAGATCGACGAGGTGAGTATACACCGTTT | -0.0508
TCTTGTAGATCAAGCAGGTTAAGATAGCCTGAGT | 0.309
GCTACTAGTTGAAAGGGCAACCGAATGATTCTCG | 1.95
TCCGACAGGTGAAGGTAACTCAGGTACGCAGTCG | 0.858
ATGTGTAGGTTAGCTGGGGTCATTCAGACTAGGC | 3.25
TATACAGGGTCAATGGCCAGAGTACGAATGTCGA | 4.05
CGTCAAAGTTCAATGTAACGTAACAGAAAGCAGC | 4.83
ATATGTAGGTTACATCCGGGTCGTTCAGGCTATG | 1.49
CCCTACGGGTCACTGACAGGTTATAGCATTTGGA | 4.02
AGTCAAAGTTCATCTAGGTAACGCAAGATATGCT | 5.03
CGTCCAAGATCAATGCTAGGTCAGTGAAAGCATT | 1.7
TAGCCTAGGTCATTCAGGAGCCAGTATAGAAAGC | 3.62
CCTGCTAGGTCAATGTTCAGCTAAAGCAGCTCGC | 3.8
TCCAGTAGGTTAGGGGCATTCAGAATGGCGTCGA | 1.22
TCGCGGAGGACACGAAGGTCAGAGCTTTCCAGAG | 3.26
CGAAGTAGGTCATCCAGGACAGTGAATACATTGA | 3.82
